# High-throughput results: PubChem BioAssay, National Center for Advancing Translational Sciences (NCATS)
# KB-3-1 cytotox: qHTS assay for MDR1-selective chemotherapeutics: Primary screen using the parental adenocarcinoma cell KB-3-1. Potency, µM (series often up to 46.1 µM), actives largely listed as cytotoxic. KB-3-1 viability, CellTiter-Glo ATP luminescence, 72 h. AID 1347075, 2019. actives 1.4% (n = 400,000); further: on the % scale 0 is the no-effect control and ±100 the full control effect; nearly all actives have a fitted effect of over 60% in size
#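 Cytotoxicity measured as CellTiter-Glo luminescence after 72 h at 37 C. Compound titrations were pinned onto drug-naive KB-3-1 parental adenocarcinoma cells grown in DMEM with 10% FBS, and normalized data fitted to concentration-response curves.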
# SW480 rerep: A quantitative high throughput screen for small molecules that induce DNA re-replication in SW480 colon adenocarcinoma cells | Potency, µM (series often up to 46.1 µM), inactives show top-dose re-replication activation, hits mostly activators | actives 1.8% (n = 340,000) | SW480 DNA re-replication, Hoechst DNA content imaging, 48 h; further: % of control where 0% means no effect; nearly all actives have a fitted effect of over 55% in size
#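 Per well, 250 cells were exposed to pinned compound for 48 hr. Nuclear DNA was visualised with Hoechst (40 min, 37 C) and total object intensity recorded by fluorescence scanning.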
# MCF10A rereplic: A quantitative high throughput screen for small molecules that induce DNA re-replication in MCF 10a normal breast cells. MCF 10A DNA re-replication, Hoechst nuclear intensity, 48 h. Potency, µM (series often up to 46.1 µM), for inactives: at the top dose activity, positive = re-replication, usual class: activators. actives 2.9% (n = 350,000); further: % of control where 0% means no effect; nearly all actives have a fitted effect of over 50% in size
# KB-V1 cytotox: qHTS assay for MDR1-selective chemotherapeutics: Primary screen using the drug-selected MDR subline cells KB-V1. KB-V1 MDR cells viability, CellTiter-Glo, 72 h. Potency, µM (series often up to 46.1 µM), usual class: cytotoxic. actives 3.4% (n = 400,000); further: on the % scale 0 is the no-effect control and ±100 the full control effect; nearly all actives have a fitted effect of over 60% in size
#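 KB-V1 MDR subline cells in DMEM (phenol-red free, 10% FBS) exposed to compounds in qHTS concentration series for 72 h at 37 degrees C. Viability read by CellTiter-Glo luminescence; concentration-effect curves fitted after normalization and correction.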
# ELG1 DNA repair: qHTS screen for small molecules that inhibit ELG1-dependent DNA repair in human embryonic kidney (HEK293T) cells expressing luciferase-tagged ELG1 | HEK293T ELG1-luciferase reporter, luminescence, 16 h; DNA damage induced by 5-fluorouridine | Potency, µM (highest dose often 46.1 µM), for inactives: at the top dose activity change, negative = inhibition, actives largely listed as inhibitors | actives 2.3% (n = 330,000) | AID 504467, 2011; further: on the % scale 0 is the no-effect control and ±100 the full control effect; nearly all actives have a fitted effect of over 55% in size
#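 HEK293T cells expressing luciferase-tagged ELG1 (2,000/well) received 5-Fluorouridine plus compound or DMSO for 16 hr at 37 °C. Luciferase was read by ONE-Glo luminescence after 30 min at room temperature.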
# Starred values were filed as active, the others as inactive; i = inactive; ? = inconclusive; . = not tested or not shown. This is a sample that favours compounds with a hit; in the whole collection about 8.2% have one here. The call rests on the fitted dose curve; in most records, active means well fitted curve in the direction sought with a large enough effect; inconclusive means small, poorly fitted or top-dose-only effect, or another doubt; inactive means no such curve, though single readings can be large; an effect the other way counts as inactive or inconclusive. Potency means the concentration at half of the fitted maximal effect.
SMILES,KB-3-1 cytotox,SW480 rerep,MCF10A rereplic,KB-V1 cytotox,ELG1 DNA repair
CC(C)=CCc1c2c(c3occ(-c4ccc(O)cc4)c(=O)c3c1O)C=CC(C)(C)O2,?,1%,?,?,-8%
Cc1ccc(-c2cc(-c3ccccc3Cl)c(C#N)c(N)n2)o1,i,?,?,i,?
O=C(OCC(=O)N1CCc2ccccc21)c1c2c(nc3ccccc13)CCCC2,?,10%,?,9.2µM*,?
Cc1nn(CC(=O)N(CC(C)C)C2CCS(=O)(=O)C2)c(C)c1[N+](=O)[O-] (stereo not drawn),?,-3%,1%,i,6%
O=C(Nc1ccc(F)c(Cl)c1)c1ccc2c(Cl)c3c(nc2c1)CCCC3,i,.,.,i,.
CCOc1cccc(C2c3c(oc4ccccc4c3=O)C(=O)N2c2nc(C)c(C(=O)OC)s2)c1 (stereo not drawn),?,.,.,i,.
CC(=O)Nc1ccc(NC(=O)C(C)OC(=O)CCCc2c[nH]c3ccccc23)cc1 (stereo not drawn),i,6.5µM*,-10%,i,13%
CC1(C)CC(C(CCN(Cc2ccccc2)C(=O)c2ccco2)c2ccc(F)cc2)CCO1 (stereo not drawn),?,-77%,8.2µM*,9.2µM*,?
CCCc1ccc(-c2cc(C(=O)NN3CCOCC3)c3ccccc3n2)cc1,i,12%,26%,5.2µM*,?
C=CCNCc1ccccc1[N+](=O)[O-],i,-62%,-38%,i,8%
CC(=O)NCCSc1ccc(S(=O)(=O)N2CCCC2)cn1,i,-4%,-1%,i,20%
CCOc1ccc(NC(=O)c2cccc(OC(=S)N3CCOCC3)c2)cc1,i,1%,11%,?,-10%
O=C(CNC(=O)C1CCCCC1)OCCOc1ccccc1,i,.,.,i,.
Cc1ccc(CN(C(=O)c2ccc(OCC(C)C)cc2)c2ccccn2)o1,i,.,.,i,.
COc1ccc(CCN2C(=O)c3oc4ccc(F)cc4c(=O)c3C2c2ccc(C(C)(C)C)cc2)cc1 (stereo not drawn),i,.,.,i,.
COc1ccc(C(=O)COc2nc(C)cc(C)c2C#N)cc1,?,20%,20%,13µM*,0%
O=C(CN1CCc2ccccc2C1)NC1CCCC1,i,18µM*,8%,i,1%
COc1cc(-c2ccc3ncnc(NCC4CCCO4)c3c2)cc(OC)c1OC (stereo not drawn),i,.,.,i,.
COc1ccc(C(=O)c2cc(C(C)=O)c(Nc3ccccc3)s2)cc1,?,?,-6%,16µM*,?
CCc1n[nH]c(=S)n1/N=C/c1ccc(-c2ccc(Br)cc2)o1,i,-1%,18µM*,i,.
CC(=O)c1cccc(NC(=O)Cn2nc(C(F)(F)F)c3c2CCC3)c1,i,.,.,i,.
CN1CCN(S(=O)(=O)c2ccc(N(C)Cc3ccc(C(F)(F)F)cc3)c([N+](=O)[O-])c2)CC1,i,?,?,i,9%
O=C(CN1CCN(c2ccccc2Cl)CC1)NC1CCCc2ccccc21 (stereo not drawn),?,?,12%,9.2µM*,-15%
C=CCNC(=O)c1oc2ccc(S(=O)(=O)N3CCCCC3)cc2c1C,i,-25%,-2%,i,-14%
COc1cc(OC)c(/C=C/c2c3ccccc3cc[n+]2C)c(OC)c1,?,.,.,i,.
SMILES,KB-3-1 cytotox,SW480 rerep,MCF10A rereplic,KB-V1 cytotox,ELG1 DNA repair
COC(=O)c1c(NC(=O)c2ccc(S(=O)(=O)N3CCCCC3C)cc2)sc2c1CCN(C(C)C)C2 (stereo not drawn),i,.,.,i,.
CC(C)Oc1ccc(S(=O)(=O)N2CCOCC2)cc1NC(=O)C1=NN(c2ccccc2)C(=O)CC1,i,11%,?,?,10µM*
CC1(C(=O)NCc2ccccc2Br)CCN1Cc1ccc(-c2ccccn2)cc1 (stereo not drawn),?,.,.,13µM*,.
Cc1ccc(-c2cnc(C(O)c3cccc(Cl)c3)[nH]2)cc1 (stereo not drawn),i,.,.,i,.
CCCC(=O)Nc1nc(-c2ccc(Cl)s2)cs1,i,28%,?,i,0%
C[C@H](CO)N1C[C@H](C)[C@@H](CN(C)Cc2cccc(F)c2)Oc2cc(-c3cccc(C#N)c3)ccc2S1(=O)=O,i,.,.,i,.
Oc1ccc(/C=N/NC(=S)N/N=C/c2ccc(O)cc2)cc1,i,21%,?,i,28%
Cc1ccc(NC(=O)c2ccc(S(=O)(=O)N3CCCCC3)cc2)cc1,i,-12%,0%,i,-17%
O=C1OC[C@H]2CCCN2C(=O)[C@@H](CC(=O)N(CCO)Cc2ccccc2)C/C=C\C[C@@H]1Cc1ccc(F)cc1,i,4%,?,i,?
COc1cccc(CCc2ccccc2OCC(CN(C)C)OC(=O)CCC(=O)O)c1 (stereo not drawn),i,30µM*,29%,i,.
CN(c1ccccc1)S(=O)(=O)c1cccc(NC(=O)CSc2nncn2C)c1,i,-8%,-5%,i,17%
COc1ccc(OC)c(/C=C/C(=O)OCC(=O)N2C(C)CCCC2C)c1 (stereo not drawn),.,2%,7%,.,21µM*
Cc1ccc(N(Cc2ccc([N+](=O)[O-])cc2)C(=O)c2ccco2)cc1C,i,0%,-2%,10µM*,-8%
CCOc1ccc2[nH]c(=O)c(CN(Cc3ccco3)Cc3nnnn3Cc3ccccc3)cc2c1,i,-1%,?,?,7%
COc1ccc(NC(=O)c2sc3ncn(CC(=O)N4CCN(c5ccccn5)CC4)c(=O)c3c2C)c(OC)c1,i,1%,13%,i,?
COc1cccc(Cn2c(NCc3cccnc3)nc3c2c(=O)n(C)c(=O)n3C)c1,3.7µM*,-2%,2%,i,?
Cc1ccc(C(=O)c2cc([N+](=O)[O-])ccc2N2CC(C)OC(C)C2)cc1 (stereo not drawn),i,12µM*,22%,?,-21%
O[C@@H]1CN(CC2CCCCC2)[C@@H](c2ccccc2)C[C@H]1n1cc(C2CC2)nn1,21µM*,.,.,?,.
O=C(CCNC(=O)N1CCn2c1nc1ccccc12)NCc1ccccc1Cl,i,-2%,-1%,i,?
CNC(=O)c1sc(N2N=C3/C(=C/c4ccccc4)CCCC3C2c2ccccc2)nc1C (stereo not drawn),?,7.1µM*,?,i,?
COCCCNc1nc2c(-c3cccc(C)c3)nnn2c2ccccc12,i,8%,13µM*,i,-13%
COc1ccc(Cl)cc1C(=O)NC(=S)Nc1ccccc1N1CCOCC1,?,-16%,11%,i,4%
COC(=O)c1sccc1-c1ccc(C(=O)Nc2cccc(Cl)c2)o1,i,6%,?,16µM*,?
O=C(Nc1ccc(F)cc1)C(CCc1ccccc1)N1CCN(c2ccncc2)CC1 (stereo not drawn),i,.,.,i,.
